Data published in PubChem BioAssay AID1159580 (chemical genetic matrix, 2015).
Hit rate of the full screen: of about 5,500 compounds, about 2,000 (36%) were called active. About 18% were inconclusive and are not listed. Rule as the data show it: active = normalized growth mostly below about 0.91 (no sharp cut-off); inconclusive = no clear call, values can overlap the other calls; inactive = mostly above about 0.92. The list shows a part of the results.

Test: chemical genetic growth profiling, strain panel (AID 1159580);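 also: tested at 20 µM; growth read once vehicle control cultures reached saturation at 30 °C; 1 = growth at the plate median or of vehicle wells; lower values mean less growth of the strain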
Details: growth OD

Measured: normalized growth

CNC(Cc1c[nH]c2ccccc12)C(=O)O (centres undefined)
inactive: S. cerevisiae deletion strains, locus YJR066W, strain TOR1, active compounds read low 0.932 | S. cerevisiae deletion strains, locus YKL009W, strain mrt4, active compounds read low 0.99 | S. cerevisiae deletion strains, locus YKL068W, active compounds read low 0.992 | S. cerevisiae deletion strains, locus YKL085W, strain MDH1 (second series), active compounds read low 0.983 | S. cerevisiae deletion strains, locus YKL085W, strain MDH1, active compounds read low 0.983 | S. cerevisiae deletion strains, locus YKL160W, strain elf1, active compounds read low 0.973 | S. cerevisiae deletion strains, locus YKR001C, strain vps1, active compounds read low 1 | S. cerevisiae deletion strains, locus YKR026C, strain gcn3, active compounds read low 0.975 | S. cerevisiae deletion strains, locus YKR091W, strain srl3, active compounds read low 0.976 | S. cerevisiae deletion strains, locus YLL001W, strain dnm1, active compounds read low 0.972 | S. cerevisiae deletion strains, locus YLL026W, active compounds read low 0.974 | S. cerevisiae deletion strains, locus YLL041C, strain sdh2, active compounds read low 0.981 | S. cerevisiae deletion strains, locus YLR027C, strain aat2, active compounds read low 0.965 | S. cerevisiae deletion strains, locus YLR039C, strain RIC1, active compounds read low 1.03 | S. cerevisiae deletion strains, locus YLR058C, strain SHM2, active compounds read low 0.989 | S. cerevisiae deletion strains, locus YLR102C, strain apc9, active compounds read low 0.995 | S. cerevisiae deletion strains, locus YLR113W, strain HOG1, active compounds read low 1.07 | S. cerevisiae deletion strains, locus YLR221C, strain rsa3, active compounds read low 1.01 | S. cerevisiae deletion strains, locus YLR258W, strain gsy2, active compounds read low 0.99 | S. cerevisiae deletion strains, locus YLR262C, strain YPT6 (second series), active compounds read low 1.01 | S. cerevisiae deletion strains, locus YLR262C, strain YPT6, active compounds read low 1.01 | S. cerevisiae deletion strains, locus YLR268W, strain sec22, active compounds read low 1.03 | S. cerevisiae deletion strains, locus YLR320W, strain mms22, active compounds read low 1.02 | S. cerevisiae deletion strains, locus YLR330W, strain CHS5, active compounds read low 0.987 | S. cerevisiae deletion strains, locus YLR342W, strain FKS1 (second series), active compounds read low 0.957 | S. cerevisiae deletion strains, locus YLR342W, strain FKS1, active compounds read low 0.989 | S. cerevisiae deletion strains, locus YLR357W, strain rsc2, active compounds read low 0.951 | S. cerevisiae deletion strains, locus YLR370C, strain arc18, active compounds read low 0.987 | S. cerevisiae deletion strains, locus YLR371W, strain rom2, active compounds read low 0.969 | S. cerevisiae deletion strains, locus YLR384C, strain iki3, active compounds read low 1.01 | S. cerevisiae deletion strains, locus YLR418C, strain cdc73, active compounds read low 0.983 | S. cerevisiae deletion strains, locus YML016C, strain PPZ1, active compounds read low 0.984 | S. cerevisiae deletion strains, locus YML032C, strain rad52, active compounds read low 0.963 | S. cerevisiae deletion strains, locus YML120C, strain ndi1, active compounds read low 0.983 | S. cerevisiae deletion strains, locus YML124C, strain tub3, active compounds read low 0.994 | S. cerevisiae deletion strains, locus YMR058W, strain fet3, active compounds read low 0.981 | S. cerevisiae deletion strains, locus YMR078C, strain ctf18, active compounds read low 0.984 | S. cerevisiae deletion strains, locus YMR125W, strain sto1, active compounds read low 0.973 | S. cerevisiae deletion strains, locus YMR129W, active compounds read low 0.988 | S. cerevisiae deletion strains, locus YMR205C, strain PFK2, active compounds read low 0.965 | S. cerevisiae deletion strains, locus YMR223W, strain ubp8, active compounds read low 0.972 | S. cerevisiae deletion strains, locus YMR231W, strain pep5, active compounds read low 0.976 | S. cerevisiae deletion strains, locus YMR263W, strain SAP30, active compounds read low 0.982 | S. cerevisiae deletion strains, locus YMR307W, strain GAS1, active compounds read low 0.902 | S. cerevisiae deletion strains, locus YNL067W, strain RPL9B, active compounds read low 0.988 | S. cerevisiae deletion strains, locus YNL071W, strain lat1, active compounds read low 0.989 | S. cerevisiae deletion strains, locus YNL128W, strain TEP1, active compounds read low 0.983 | S. cerevisiae deletion strains, locus YNL153C, strain GIM3, active compounds read low 0.976 | S. cerevisiae deletion strains, locus YNL183C, strain NPR1, active compounds read low 0.993 | S. cerevisiae deletion strains, locus YNL209W, strain ssb2, active compounds read low 0.982 | S. cerevisiae deletion strains, locus YNL233W, strain BNI4, active compounds read low 1 | S. cerevisiae deletion strains, locus YNL248C, strain rpa49, active compounds read low 0.962 | S. cerevisiae deletion strains, locus YNL250W, strain rad50, active compounds read low 0.961 | S. cerevisiae deletion strains, locus YNL271C, strain bni1, active compounds read low 0.994 | S. cerevisiae deletion strains, locus YNL298W, strain CLA4, active compounds read low 0.987 | S. cerevisiae deletion strains, locus YNL307C, strain MCK1, active compounds read low 0.988 | S. cerevisiae deletion strains, locus YNL322C, strain KRE1 (second series), active compounds read low 0.986 | S. cerevisiae deletion strains, locus YNL322C, strain KRE1, active compounds read low 0.985 | S. cerevisiae deletion strains, locus YNR049C, strain mso1, active compounds read low 0.978 | S. cerevisiae deletion strains, locus YNR052C, strain pop2, active compounds read low 0.983 | S. cerevisiae deletion strains, locus YOL012C, strain htz1 1.5 | S. cerevisiae deletion strains, locus YOL147C, strain pex11, active compounds read low 1.01 | S. cerevisiae deletion strains, locus YOR001W, strain rrp6, active compounds read low 0.975 | S. cerevisiae deletion strains, locus YOR061W, strain CKA2, active compounds read low 0.961 | S. cerevisiae deletion strains, locus YOR069W, strain VPS5, active compounds read low 0.999 | S. cerevisiae deletion strains, locus YOR070C, strain gyp1, active compounds read low 1 | S. cerevisiae deletion strains, locus YOR080W, strain dia2, active compounds read low 0.99 | S. cerevisiae deletion strains, locus YOR083W, strain WHI5, active compounds read low 0.975 | S. cerevisiae deletion strains, locus YOR106W, strain vam3, active compounds read low 0.96 | S. cerevisiae deletion strains, locus YOR136W, strain idh2, active compounds read low 0.991 | S. cerevisiae deletion strains, locus YOR144C, strain elg1, active compounds read low 0.988 | S. cerevisiae deletion strains, locus YOR184W, strain ser1, active compounds read low 0.985 | S. cerevisiae deletion strains, locus YOR231W, strain MKK1, active compounds read low 1 | S. cerevisiae deletion strains, locus YOR265W, strain rbl2, active compounds read low 0.974 | S. cerevisiae deletion strains, locus YOR270C, strain vph1, active compounds read low 0.972 | S. cerevisiae deletion strains, locus YOR290C, strain snf2, active compounds read low 0.934 | S. cerevisiae deletion strains, locus YOR316C, strain cot1, active compounds read low 0.991 | S. cerevisiae deletion strains, locus YPL051W, strain arl3, active compounds read low 0.99 | S. cerevisiae deletion strains, locus YPL055C, strain LGE1, active compounds read low 0.953 | S. cerevisiae deletion strains, locus YPL078C, strain atp4, active compounds read low 0.959 | S. cerevisiae deletion strains, locus YPL106C, strain sse1, active compounds read low 0.985 | S. cerevisiae deletion strains, locus YPL240C, strain hsp82, active compounds read low 0.989 | S. cerevisiae deletion strains, locus YPL256C, strain CLN2, active compounds read low 0.978 | S. cerevisiae deletion strains, locus YPR119W, strain clb2, active compounds read low 0.997 | S. cerevisiae deletion strains, locus YPR141C, strain kar3, active compounds read low 0.986 | S. cerevisiae deletion strains, locus YPR163C, strain tif3, active compounds read low 0.993 | S. cerevisiae deletion strains, locus YPR167C, strain met16, active compounds read low 0.992 | S. cerevisiae deletion strains, strain wtn01, active compounds read low 1.02 | S. cerevisiae strains, strain wild type, active compounds read low 1
